Measured values from PubChem BioAssay (EPA / NIEHS).
Activity calls are given as the source filed them. Rule for the calls: active = hit-call score of the fitted dose curve at least 0.9, where 1 is the maximum; inactive = score below 0.9.

assay: CCTE_Simmons_MITO_max_resp_rate: CCTE's HepG2 Seahorse XF Respirometric Screening Assay at Maximal Respiratory State [uncoupled], Simmons Lab (AID 2284002); settings: actives raise or lower the signal
Experimental: CCTE_Simmons_MITO is cell-based, respirometric assay using HepG2 cells and a Seahorse XF Analyzer to measure oxygen consumption rates over four temporal phases spanning a total of 72 minutes: pre-injection (pre-treatment), basal (following test compound injection), maximal (following FCCP uncoupler injection), and inhibited (following rotenone/antimycin A injection)CCTE_Simmons_MITO_max_resp_rate is one of 4 assay components calculated from the CCTE_Simmons_MITO assay. It is designed to make measurements of maximal respiration using a form of respirometric reporter, as detected with […] signals by Seahorse XF96 technology. Data from the assay component CCTE_Simmons_MITO_max_resp_rate was analyzed at the endpoint, CCTE_Simmons_MITO_max_resp_rate_OCR, with bidirectional fitting relative to DMSO as the negative control and baseline of activity. Using a type of respirometric reporter, measures of maximal respiration for gain or loss-of-signal activity can be used to understand cellular oxygen consumption as it relates to cellular respiration. To generalize the intended target to other relatable targets, this assay endpoint is annotated to the mitochondria intended target family, where the subfamily is respiration.
Test chemicals were administered as a titrated series of 7 concentrations from 125 nM up to 100 uM [final] prior to kinetic endpoint detection at 6 minute intervals [3 min mix followed by 3 minutes measure] for 72 minutes. Three biological replicates of technical singles were run for every chemical concentration tested. Dimethylsulfoxide [DMSO] was used as the vehicle control. The electron transport chain inhibitor fenpyroximate was used as the positive control for decreased basal respiration and was administered as a titrated series of 6 concentrations from 250 nM up to 2.75 uM [final] with technical triplicates for the top concentration only. The uncoupler 2,4-dintirophenol was used as the positive control for increased basal respiration and was administered as a titrated series of 6 concentrations from 938 nM up to 40 uM [final] with technical triplicates for the top concentration only. A Seahorse XF Analzyer is required to measure the response.

SMILES	outcome	AC50
COc1cc(C=O)cc2c1[C@H](COC(N)=O)[C@]1(OC(C)=O)ON2C[C@H]2[C@@H]1N2C(C)=O	inactive	
CC(C)COC(=O)c1ccccc1C(=O)OCC(C)C		50 µM (active)
Nc1ccc(N=Nc2ccccc2)cc1	inactive	
CC(C)(C)C(O)(CCc1ccc(Cl)cc1)Cn1cncn1 (configuration not stated)		33.4 µM (active)
[Cl-].[Cl-].[Hg+2]		50 µM (active)
C[C@]12C=CC3=C4CCC(=O)C=C4CC[C@H]3[C@@H]1CC[C@@H]2O	inactive	
CC(C)N(Cc1ccccc1)C(=O)C(C)(C)C	inactive	
CCOC(=O)[C@]1(c2ccccc2)Oc2ccccc2[C@@H]1N		31.3 µM (active)
CCC(C)c1ccc(O)cc1 (configuration not stated)	inactive	
CCCCCCCCn1sccc1=O		52 µM (active)
Cc1cc(N=Nc2ccccc2C)ccc1N		36.4 µM (active)
CCC[CH2][Sn]([Cl])([CH2]CCC)[CH2]CCC		3.2 µM (active)
